Assay results reported in article PMC11062922 (Nature Chemical Biology, 2023).
Where two headings read alike, the source gives them in different places.

Assays:
Parameters in all cases: species or system human, MV4-11 + K-562 + COLO205 + SK-N-BE2 + OVCAR-8
CDC42BPG = details: read-out: apparent Kd, n = 1
HSPE1 = details: read-out: apparent Kd; compound concentrations:100 nM and 1000 nM (sheet 'Samples'); n = 1
CAMK4 = details: read-out: apparent Kd, n = 1
CSNK1A1 = details: read-out: apparent Kd; compound concentrations: 100 nM and 1000 nM (sheet 'Samples'), CATDS: 0.27381506430700697; n = 1
RIOK2 = details: read-out: apparent Kd; compound concentrations: 100 nM and 1000 nM (sheet 'Samples'), CATDS: 0.35131899059620803; n = 1
CAMKK2 = details: read-out: apparent Kd; compound concentrations: 100 nM and 1000 nM (sheet 'Samples'), CATDS: 0.352133758471873; n = 1
EGFR = details: read-out: apparent Kd; compound concentrations: 100 nM and 1000 nM (sheet 'Samples'), CATDS: 0.86194262245046105; n = 1
CAMK2B = details: read-out: apparent Kd; compound concentrations: 100 nM and 1000 nM (sheet 'Samples'), CATDS: 8.8630985713884503E-2; n = 1
FLT3 = details: read-out: apparent Kd; compound concentrations: 100 nM and 1000 nM (sheet 'Samples'), CATDS: 7.5963882735203103E-2; n = 1
FYN = details: read-out: apparent Kd; compound concentrations: 100 nM and 1000 nM (sheet 'Samples'), CATDS: 6.1091429900981202E-2; n = 1
HCK = details: read-out: apparent Kd; compound concentrations: 100 nM and 1000 nM (sheet 'Samples'), CATDS: 0.204546800943642; n = 1
LCK = details: read-out: apparent Kd; compound concentrations: 100 nM and 1000 nM (sheet 'Samples'), CATDS: 6.2891353750110596E-2; n = 1
LYN = details: read-out: apparent Kd; compound concentrations: 100 nM and 1000 nM (sheet 'Samples'), CATDS: 6.1198388947790797E-2; n = 1
MAP2K5 = details: read-out: apparent Kd; compound concentrations: 100 nM and 1000 nM (sheet 'Samples'), CATDS: 0.12646942491879101; n = 1
MAPK14 = details: read-out: apparent Kd, n = 1
PTK6 = details: read-out: apparent Kd; compound concentrations: 100 nM and 1000 nM (sheet 'Samples'), CATDS: 6.47566338134071E-2; n = 1
RIPK2 = details: read-out: apparent Kd; compound concentrations: 100 nM and 1000 nM (sheet 'Samples'), CATDS: 0.112898428987699; n = 1
RIPK3 = details: read-out: apparent Kd; compound concentrations: 100 nM and 1000 nM (sheet 'Samples'), CATDS: 6.7046149691073503E-2; n = 1
SRC = details: read-out: apparent Kd; compound concentrations: 100 nM and 1000 nM (sheet 'Samples'), CATDS: 7.0333029214927095E-2; n = 1
YES1 = details: read-out: apparent Kd; compound concentrations: 100 nM and 1000 nM (sheet 'Samples'), CATDS: 8.7589956864903007E-2; n = 1
CDC42BPA = details: read-out: apparent Kd; compound concentrations:100 nM and 1000 nM (sheet 'Samples'); n = 1
CDC42BPB = details: read-out: apparent Kd, n = 1
CDKL5 = details: read-out: apparent Kd; compound concentrations:100 nM and 1000 nM (sheet 'Samples'); n = 1
GRK6 = details: read-out: apparent Kd; compound concentrations:100 nM and 1000 nM (sheet 'Samples'); n = 1
LATS1 = details: read-out: apparent Kd; compound concentrations:100 nM and 1000 nM (sheet 'Samples'); n = 1
PKN1 = details: read-out: apparent Kd; compound concentrations:100 nM and 1000 nM (sheet 'Samples'); n = 1
PKN2 = details: read-out: apparent Kd; compound concentrations:100 nM and 1000 nM (sheet 'Samples'); n = 1
PKN3 = details: read-out: apparent Kd; compound concentrations:100 nM and 1000 nM (sheet 'Samples'); n = 1
PRKAA1 = details: read-out: apparent Kd; compound concentrations:100 nM and 1000 nM (sheet 'Samples'); n = 1
PRKACA = details: read-out: apparent Kd; compound concentrations:100 nM and 1000 nM (sheet 'Samples'); n = 1
PRKACB = details: read-out: apparent Kd; compound concentrations:100 nM and 1000 nM (sheet 'Samples'); n = 1
PRKAG1 = details: read-out: apparent Kd; compound concentrations:100 nM and 1000 nM (sheet 'Samples'); n = 1
PRKAG2 = details: read-out: apparent Kd; compound concentrations:100 nM and 1000 nM (sheet 'Samples'); n = 1
PRKCA = details: read-out: apparent Kd; compound concentrations:100 nM and 1000 nM (sheet 'Samples'); n = 1
PRKCD = details: read-out: apparent Kd; compound concentrations:100 nM and 1000 nM (sheet 'Samples'); n = 1
PRKG1 = details: read-out: apparent Kd; compound concentrations:100 nM and 1000 nM (sheet 'Samples'); n = 1
PRKX;PRKY = details: read-out: apparent Kd; compound concentrations:100 nM and 1000 nM (sheet 'Samples'); n = 1
ROCK1 = details: read-out: apparent Kd, n = 1
ROCK2 = details: read-out: apparent Kd, n = 1
RPS6KA5 = details: read-out: apparent Kd; compound concentrations:100 nM and 1000 nM (sheet 'Samples'); n = 1
RPS6KB1 = details: read-out: apparent Kd; compound concentrations:100 nM and 1000 nM (sheet 'Samples'); n = 1
PRKX = details: read-out: apparent Kd; compound concentrations: 100 nM and 1000 nM (sheet 'Samples'), CATDS: 0.17762279557226701; n = 1
CDK2 = details: read-out: apparent Kd; compound concentrations:100 nM and 1000 nM (sheet 'Samples'); n = 1
CDK4 = details: read-out: apparent Kd; compound concentrations:100 nM and 1000 nM (sheet 'Samples'); n = 1
GSK3A = details: read-out: apparent Kd; compound concentrations:100 nM and 1000 nM (sheet 'Samples'); n = 1
ILK = details: read-out: apparent Kd; compound concentrations:100 nM and 1000 nM (sheet 'Samples'); n = 1
OPA1 = details: read-out: apparent Kd; compound concentrations:100 nM and 1000 nM (sheet 'Samples'); n = 1
SMC4 = details: read-out: apparent Kd; compound concentrations:100 nM and 1000 nM (sheet 'Samples'); n = 1
VDAC3 = details: read-out: apparent Kd; compound concentrations:100 nM and 1000 nM (sheet 'Samples'); n = 1
IRAK3 = details: read-out: apparent Kd; compound concentrations:100 nM and 1000 nM (sheet 'Samples'); n = 1
PIK3CA = details: read-out: apparent Kd; compound concentrations:100 nM and 1000 nM (sheet 'Samples'); n = 1
PIK3CD = details: read-out: apparent Kd; compound concentrations:100 nM and 1000 nM (sheet 'Samples'); n = 1
PIM1 = details: read-out: apparent Kd; compound concentrations:100 nM and 1000 nM (sheet 'Samples'); n = 1
STK16 = details: read-out: apparent Kd; compound concentrations:100 nM and 1000 nM (sheet 'Samples'); n = 1
[1] = compound concentrations:100 nM and 1000 nM (sheet 'Samples')

O=C(Nc1n[nH]c2nc(-c3ccccc3)ccc12)C1CC1 [SB-708999]
potency estimated from few doses (CDC42BPG; [1]): 1760 nM | potency estimated from few doses (HSPE1): 296 nM

C/C(=C1/SC(NCc2cccs2)=NC1=O)c1ccc2ncccc2c1 [RO4607009-000]
potency estimated from few doses (CAMK4; compound concentrations: 100 nM and 1000 nM (sheet 'Samples'), CATDS: 0.39593568375035498): 2260 nM | potency estimated from few doses (CDC42BPG; compound concentrations: 100 nM and 1000 nM (sheet 'Samples'), CATDS: 0.67827085462466996): 701 nM

COc1ccc(C2=C(N3CCc4ccccc43)C(=O)NC2=O)cc1 [SB-361058]
potency estimated from few doses (CAMK4; compound concentrations: 100 nM and 1000 nM (sheet 'Samples'), CATDS: 0.39976270483603599): 1170 nM | potency estimated from few doses (CSNK1A1): 2590 nM | potency estimated from few doses (RIOK2): 1480 nM

COc1ccc(-c2nn3ncccc3c2-c2ccnc(Nc3cccc(C(F)(F)F)c3)n2)cc1 [GW827105X]
potency estimated from few doses (CDC42BPG; compound concentrations: 100 nM and 1000 nM (sheet 'Samples'), CATDS: 1): 1920 nM

CN(C)C(=O)O[C@H]1CN[C@H](C#Cc2cc3ncnc(Nc4ccc(OCc5cccc(F)c5)c(Cl)c4)c3s2)C1 [GSK182497A]
potency estimated from few doses (CAMKK2): 2010 nM | potency estimated from few doses (EGFR): 175 nM

c1ccc(Oc2ccc(Nc3ccnc4cc(-c5ccc(CNCCN6CCOCC6)o5)ccc34)cc2)nc1 [GW567145X]
potency estimated from few doses (CAMK2B): 448 nM | potency estimated from few doses (FLT3): 620 nM | potency estimated from few doses (FYN): 1080 nM | potency estimated from few doses (HCK): 118 nM | potency estimated from few doses (LCK): 994 nM | potency estimated from few doses (LYN): 1080 nM | potency estimated from few doses (MAP2K5): 239 nM | potency estimated from few doses (MAPK14; compound concentrations: 100 nM and 1000 nM (sheet 'Samples'), CATDS: 5.4651958851346001E-2): 1550 nM | potency estimated from few doses (PTK6): 917 nM | potency estimated from few doses (RIPK2): 288 nM | potency estimated from few doses (RIPK3): 837 nM | potency estimated from few doses (SRC): 742 nM | potency estimated from few doses (YES1): 459 nM

COc1ccc(C[C@@H](CN)NC(=O)c2cc(Br)c(-c3ccnc4[nH]ccc34)s2)cc1.COc1ccc(C[C@@H](CN)NC(=O)c2cc(Br)c(-c3ccnc4[nH]ccc34)s2)cc1.Cl.Cl [GSK1389063A]
potency estimated from few doses (CDC42BPA): 757 nM | potency estimated from few doses (CDC42BPB; [1]): 80.7 nM | potency estimated from few doses (CDC42BPG; [1]): 21.2 nM | potency estimated from few doses (CDKL5): 1370 nM | potency estimated from few doses (GRK6): 93 nM | potency estimated from few doses (LATS1): 287 nM | potency estimated from few doses (PKN1): 339 nM | potency estimated from few doses (PKN2): 897 nM | potency estimated from few doses (PKN3): 921 nM | potency estimated from few doses (PRKAA1): 1570 nM | potency estimated from few doses (PRKACA): 11.7 nM | potency estimated from few doses (PRKACB): 23.5 nM | potency estimated from few doses (PRKAG1): 976 nM | potency estimated from few doses (PRKAG2): 863 nM | potency estimated from few doses (PRKCA): 2340 nM | potency estimated from few doses (PRKCD): 1750 nM | potency estimated from few doses (PRKG1): 27.3 nM | potency estimated from few doses (PRKX;PRKY): 127 nM | potency estimated from few doses (ROCK1; [1]): 17.9 nM | potency estimated from few doses (ROCK2; [1]): 21.5 nM | potency estimated from few doses (RPS6KA5): 899 nM | potency estimated from few doses (RPS6KB1): 130 nM

Cl.Cl.NC[C@H](Cc1ccc(C(F)(F)F)cc1)NC(=O)c1cc(Br)c(-c2ccnc3[nH]ccc23)s1.NC[C@H](Cc1ccc(C(F)(F)F)cc1)NC(=O)c1cc(Br)c(-c2ccnc3[nH]ccc23)s1 [GSK1487252A]
potency estimated from few doses (CDC42BPB; [1]): 2460 nM | potency estimated from few doses (PKN1): 2080 nM | potency estimated from few doses (PRKACA): 20.5 nM | potency estimated from few doses (PRKACB): 60.6 nM | potency estimated from few doses (PRKG1): 30.2 nM | potency estimated from few doses (PRKX;PRKY): 593 nM | potency estimated from few doses (ROCK1; [1]): 217 nM | potency estimated from few doses (ROCK2; [1]): 180 nM | potency estimated from few doses (RPS6KB1): 461 nM

CC1=C(C(=O)Nc2cc(Cl)c3[nH]ncc3c2)C(c2ccc(C(F)(F)F)cc2)CC(=O)N1 (stereo not shown) [GSK466317A]
potency estimated from few doses (CDC42BPB; compound concentrations: 100 nM and 1000 nM (sheet 'Samples'), CATDS: 0.18288519935085101): 1940 nM | potency estimated from few doses (PRKX): 2180 nM | potency estimated from few doses (ROCK1; compound concentrations: 100 nM and 1000 nM (sheet 'Samples'), CATDS: 0.39431900573288498): 277 nM | potency estimated from few doses (ROCK2; compound concentrations: 100 nM and 1000 nM (sheet 'Samples'), CATDS: 0.422625118244225): 246 nM

O=C(Nc1n[nH]c2nc(-c3nccs3)c(Br)cc12)C1CC1 [SB-742251]
potency estimated from few doses (CAMK4; [1]): 1800 nM | potency estimated from few doses (CDK2): 1640 nM | potency estimated from few doses (CDK4): 1480 nM | potency estimated from few doses (GSK3A): 873 nM | potency estimated from few doses (ILK): 2010 nM | potency estimated from few doses (OPA1): 1520 nM | potency estimated from few doses (SMC4): 1950 nM | potency estimated from few doses (VDAC3): 2000 nM

O=C(Nc1n[nH]c2nc(-c3ccccc3)c(Br)cc12)C1CC1 [SB-708998]
potency estimated from few doses (CDC42BPG; [1]): 1880 nM | potency estimated from few doses (IRAK3): 1410 nM | potency estimated from few doses (MAPK14; [1]): 1640 nM | potency estimated from few doses (PIK3CA): 245 nM | potency estimated from few doses (PIK3CD): 187 nM | potency estimated from few doses (PIM1): 1280 nM | potency estimated from few doses (STK16): 1890 nM
